Columns and labels:
Assay in all cases: PBM binding z-score (relative to random genomic background probes); higher = stronger binding; sequences stand for … in GC…GCGATTGACAGCGTAGAATGAAGG
[1] = system: FXR:RXRa (NR concentration 270 nM, RXRa partner concentration 90 nM)
How it was run: (§1)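 Ligand-free nuclear receptor dimers were bound for 1 h to custom Agilent 4×180K protein-binding microarrays. Detection used antibodies against each partner (one per run). Binding z-scores rest on regression-normalized fluorescence, with random background probes as the reference.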

[2] = system: LXRa:RXRa (NR concentration 270 nM, RXRa partner concentration 90 nM)
How it was run: as §1

[3] = system: LXRa homodimer (NR concentration 270 nM)
How it was run: as §1

[4] = system: LXRb:RXRa (NR concentration 270 nM, RXRa partner concentration 90 nM)
How it was run: as §1

[5] = system: LXRb homodimer (NR concentration 270 nM)
How it was run: as §1

[6] = system: PPARa:RXRa (NR concentration 270 nM, RXRa partner concentration 90 nM)
How it was run: as §1

[7] = system: PPARg:RXRa (NR concentration 180 nM, RXRa partner concentration 90 nM)
How it was run: as §1

[8] = system: PPARg:RXRa 270nM:90nM, anti-RXR (NR concentration 270 nM, RXRa partner concentration 90 nM)
How it was run: as §1

[9] = system: PPARg:RXRa 30nM:10nM, anti-RXR (NR concentration 30 nM, RXRa partner concentration 10 nM)
How it was run: as §1

[10] = system: PPARg:RXRa 90nM:30nM, anti-RXR (NR concentration 90 nM, RXRa partner concentration 30 nM)
How it was run: as §1

[11] = system: PPARg:RXRa DBDmut IVT, anti-RXR (DBD mutation: RXRa K156A/R161A, NR concentration 270 nM, RXRa partner concentration 90 nM)
How it was run: as §1

[12] = system: PPARg:RXRa IVT, anti-PPARg (NR concentration 270 nM, RXRa partner concentration 90 nM)
How it was run: as §1

[13] = system: PPARg DBDmut:RXRa IVT, anti-PPARg (DBD mutation: PPARg1 K132A/R137A, NR concentration 270 nM, RXRa partner concentration 90 nM)
How it was run: as §1

[14] = system: PPARg DBDmut IVT, anti-PPARg (DBD mutation: PPARg1 K132A/R137A, NR concentration 270 nM)
How it was run: as §1

[15] = system: PPARg homodimer (NR concentration 180 nM)
How it was run: as §1

[16] = system: PXR:RXRa (NR concentration 270 nM, RXRa partner concentration 90 nM)
How it was run: as §1

[17] = system: PXR homodimer (NR concentration 270 nM)
How it was run: as §1

[18] = system: RARa:RXR (NR concentration 270 nM, RXRa partner concentration 90 nM)
How it was run: as §1

[19] = system: RARa homodimer (NR concentration 270 nM)
How it was run: as §1

[20] = system: RARb:RXRa (NR concentration 270 nM, RXRa partner concentration 90 nM)
How it was run: as §1

Row | Sequence | PBM binding z-score [1] | PBM binding z-score [2] | PBM binding z-score [3] | PBM binding z-score [4] | PBM binding z-score [5] | PBM binding z-score [6] | PBM binding z-score [7] | PBM binding z-score [8] | PBM binding z-score [9] | PBM binding z-score [10] | PBM binding z-score [11] | PBM binding z-score [12] | PBM binding z-score [13] | PBM binding z-score [14] | PBM binding z-score [15] | PBM binding z-score [16] | PBM binding z-score [17] | PBM binding z-score [18] | PBM binding z-score [19] | PBM binding z-score [20]
1 | ATCTCTAGGGAAAAGTTCAGTGAATCCCGAGGAT | -0.0297 | 0.401 | 0.405 | 0.302 | 0.328 | 2.67 | 4.59 | 5.66 | 3.84 | 5.64 | -0.096 | 1.64 | 0.313 | 0.383 | 0.686 | 1.42 | 0.706 | 0.616 | 0.196 | 1.77
2 | TCGAGTAGGTTACCAATAGGGCATTCAGCTTTCT | 0.215 | 2.16 | -0.0808 | 0.671 | -1.16 | 1.36 | 0.697 | 1.32 | 1.08 | 1.1 | 3.28 | 2.9 | -0.0313 | 0.193 | -0.151 | 0.391 | -0.656 | 0.441 | -0.367 | 1.08
3 | TGAATGAGGTTAAAGTTCAGGGAACGTGGCGTCG | 5.71 | 4.98 | 2.46 | 3.68 | 0.344 | 6.3 | 9.26 | 8.25 | 8.5 | 9.05 | 2.35 | 5.08 | 1.25 | 1.55 | 1.98 | 5.23 | 0.746 | 6.19 | 0.262 | 3.63
4 | AGAATGAGGTTATTTAGATCAGGGAATTGCGGTC | 2.23 | 1.9 | 0.538 | 1.56 | 0.456 | 2.9 | 1.33 | 1.89 | 0.586 | 1.17 | 2.96 | 2.43 | 1.1 | 0.243 | 1.23 | 1.34 | 0.696 | 1.6 | 0.731 | 1.38
5 | ACAGACAGGTGAGTTAAGGTAACTCAGCTGGACG | 0.488 | -0.196 | -0.499 | -0.279 | -0.347 | 0.226 | 0.637 | 0.279 | 0.254 | 0.0651 | 0.272 | 0.601 | 0.0974 | 0.513 | 0.279 | 0.151 | -0.384 | 1.29 | -0.525 | 0.48
6 | TCTAGTTGGTCAAAGGTCACACGCTCGAAATGCG | 6.24 | 5.77 | 4.22 | 5.45 | 1.94 | 6.6 | 12 | 10.1 | 12.1 | 11.5 | 3.58 | 6.36 | 0.719 | 1.69 | 5.16 | 6 | 2.22 | 7.76 | 3.91 | 4.97
7 | ACAAGCAGGCCAAGGGTCACTCAAGATTAGTCCG | 2.26 | 2.92 | 0.0513 | 2.56 | -0.322 | 4.58 | 8.28 | 7.67 | 6.24 | 7.51 | 1.27 | 3.95 | 0.299 | -0.852 | 2.21 | 3.26 | -0.154 | 4.08 | 0.779 | 3.47
8 | ACTTACGGGTCAACGAGGGTATAGCACGCGTATA | 6.96 | 4.31 | 0.258 | 3.79 | 0.591 | 5.61 | 5.35 | 5.06 | 1.72 | 3.63 | 2.86 | 3.73 | 1.66 | 1.29 | 2.05 | 4.29 | 1.09 | 4.78 | 0.643 | 4.05
9 | TCTATCAGGCCAGAGGGTCACTCAAGAGGTACGG | 1.28 | 1.42 | -0.272 | 1.32 | 0.048 | 2.51 | 1.7 | 2.98 | 3.16 | 3 | 1.69 | 1.3 | -0.288 | -0.122 | 1.01 | 1.83 | 0.211 | 2.39 | 0.259 | 2.52
10 | ACAGACAGGTGATGTAGGTAACTCAGGCTATCAT | -0.0766 | -0.183 | -0.0278 | -0.28 | -0.53 | 0.633 | 0.673 | -0.0404 | -0.31 | -0.171 | 1.26 | 2.15 | 0.582 | 0.742 | -0.119 | -0.31 | 0.148 | -0.0493 | 0.492 | 0.149
11 | TTACCTAGGTGAAGGTCGTTGATCCCTCTGTAGA | 2.2 | 1.82 | -0.334 | 1.6 | -0.843 | 2.32 | 1.4 | 2.36 | 0.624 | 1.55 | 2.92 | 3.84 | 0.00137 | -0.113 | 0.298 | 1.16 | 0.136 | 1.48 | -0.66 | 1.45
12 | ATCGAAAGGTCCAGGTGAGTATAGAGAAAGGGAA | 0.612 | 0.816 | 0.0552 | 0.22 | 0.494 | 0.594 | 0.347 | 0.503 | 0.287 | 0.512 | 0.212 | 0.948 | 0.53 | 0.059 | 0.583 | 0.112 | 0.251 | 0.303 | 0.409 | 1.24
13 | GCTTGTAGATCAAGGATAAGAAAGACTAAGCTAA | -0.495 | -1.03 | -0.557 | -0.935 | -0.998 | -0.619 | 0.375 | 0.179 | -0.00993 | -0.0632 | 0.345 | -0.0525 | -0.469 | -0.526 | -0.571 | -0.567 | -0.33 | -0.653 | -1.12 | -1.81
14 | CGTCAAAGTTCAAGGTAACGTGACAGAAAGCAGC | 5.87 | 5.39 | 2.53 | 3.27 | 0.738 | 4.34 | 4.02 | 4.9 | 2.23 | 3.9 | 0.641 | 2.15 | 0.0239 | 0.308 | 2.16 | 4.21 | 2.13 | 3.56 | 1.05 | 5.08
15 | CCTGCTAGGTCAATCGTCAGCTAAAGCAGCTCGC | 3.35 | 2.19 | -0.244 | 1.57 | 0.108 | 2.85 | 1.39 | 2.18 | -0.19 | 1.39 | 4.52 | 3.19 | -0.719 | -1.31 | 0.995 | 0.842 | -0.551 | 1.58 | -0.666 | 3.63
